The record followed here is PubChem BioAssay (NCI).

What all share (experiment): NCI-60 one-dose screen, 48 h (100 = growth as untreated, 0 = no growth, -100 = all killed)
Holding throughout (details): 10 µM unless noted

Assay [1] relates to K-562 leukemia.
The subject of assay [2] is MDA-MB-231 breast.
Assay [3] concerns RXF 393 renal.
The test system of assay [4] is SF-268 CNS.
For assay [5], the system named is SF-295 CNS.
Assay [6] concerns SF-539 CNS.
Assay [7] deals with UACC-257 melanoma.
Assay [8] concerns M14 melanoma.
For assay [9], the system named is HCT-15 colon.
Assay [10] concerns HT29 colon.
Assay [11] concerns SNB-75 CNS.
Assay [12] deals with SNB-19 CNS.
In assay [13] the test system is U251 CNS.
Assay [14] relates to PC-3 prostate.
The test system of assay [15] is SK-MEL-5 melanoma.
In assay [16] the test system is UACC-62 melanoma.
In assay [17] the test system is SK-MEL-28 melanoma.
Assay [18] deals with SK-MEL-2 melanoma.
Assay [19] concerns MALME-3M melanoma.
The test system of assay [20] is LOX IMVI melanoma.

Structures are written as SMILES. About 83,000 compounds went through this panel and 20% of them were active in at least one assay; those are over-represented in the sample as a whole.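 The endpoint reported here, percent growth, reads 100 for growth as untreated, 0 for no net growth and -100 for all cells dead.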 Values without a mark were called inactive. Calls of active or inactive are those of the source. The calls were made as follows: active = growth percent below 10; inactive = the rest.

For `COc1ccc(COC(C)=O)cc1`, the growth in assay [1] is 103%; in assay [2] it was 125%; in [3] it was 108%; in assay [4], 101%; in assay [5] it was 116%; in assay [6], 107%. Also, the growth is 109% in [7]; 108% in [8]; 97.6% in [9]; 113% in assay [10]; 114% in assay [11]; 114% in assay [12]. Besides, the growth is 107% in assay [13]; 95.3% in [14]; 108% in assay [15]; 111% in assay [16]; 113% in assay [17]; 113% in assay [18].
In the case of `OC(c1cc(C(F)(F)F)nc2c(C(F)(F)F)cccc12)C1CCCCN1` (stereo not given), the growth is 14.7% in assay [1]; 100% in assay [19]; 47.1% in assay [2]; 47.9% in assay [4]; 88.2% in [5]; 82.8% in assay [6]. Also, the growth in assay [8] is 76%; in assay [9] it was 77.5%; in assay [10], -66.5% (active); in assay [11], 33%; in assay [12], 53.7%; in [14], 36.7%. Also, the growth is 61.3% in assay [15]; 76.6% in assay [16]; 11.9% in [20]; 72.1% in [17]; 56.4% in [18].
Regarding `CC(C)COCC(CN(Cc1ccccc1)c1ccccc1)N1CCCC1` (stereo not given), the growth in [1] is 31.3%; in assay [19], 84.3%; in assay [2], 29.5%; in assay [4] it was 71.5%; in assay [5], 63.6%; in assay [6], 78.5%. The growth in assay [8] is 51.9%; in assay [9], 55.7%; in [10], -24.5% (active); in assay [11], 72.5%; in assay [12], 79.1%; in assay [14], 41.9%. The growth is 51.4% in assay [15]; 81.1% in assay [16]; 47.5% in [20]; 84.9% in [17]; 77.2% in assay [18].
Regarding `Cn1[nH]cc(/C=N/C(N)=O)c1=O`, the growth was 103% in assay [1]; 121% in assay [19]; 101% in assay [2]; 115% in assay [5]; 113% in [6]; 119% in [7]. The growth in assay [8] is 107%; in assay [9], 105%; in assay [10] it was 115%; in assay [11], 106%; in [12] it was 106%; in assay [13], 103%. Further, the growth in [14] is 108%; in assay [16], 105%; in assay [20], 96.1%; in assay [17], 115%; in assay [18], 109%.
As for `O=C1CC(=O)N(c2ccccc2)O1`, the growth was 111% in assay [1]; 87.6% in [2]; 109% in assay [3]; 109% in assay [4]; 101% in assay [5]; 93.6% in assay [6]. Further, the growth was 106% in [7]; 99.9% in assay [8]; 102% in assay [9]; 85% in assay [11]; 110% in [12]; 104% in assay [13]. Further, the growth in assay [15] was 97.6%; in assay [16], 93.9%; in assay [20], 89.5%; in assay [17], 107%.
`COc1cccc(/C=C2\COc3ccc(O)c(O)c3C2=O)c1OC`: the growth was -5.62% (active) in assay [1]; -75.9% (active) in assay [19]; -34.4% (active) in [2]; 17.4% in assay [4]; 83.2% in assay [5]; -73% (active) in assay [6]. In addition, the growth in assay [7] is 26.8%; in [9], -10.7% (active); in [10], 21.6%; in [11] it was 21.8%; in assay [12] it was 31.6%; in assay [13] it was 10.9%. Besides, the growth in assay [14] was 19.5%; in assay [16], 8.54% (active); in assay [20], -72.6% (active); in assay [17], 47%; in assay [18] it was 97.3%.
For `CCOc1cc(C(C)(C)C)ccc1C1=N[C@H](c2ccc(Cl)cc2)[C@H](c2ccc(Cl)cc2)N1C(=O)N1CCN(CC#Cc2cccc3c2CN([C@@H]2CCC(=O)NC2=O)C3=O)CC1`, the growth is 24.5% in assay [1]; -32.9% (active) in assay [19]; -15.5% (active) in [2]; 39.9% in assay [4]; 35.1% in assay [5]; 70.3% in assay [6]. Moreover, the growth in assay [7] was 42.6%; in assay [9] it was 2.53% (active); in assay [10] it was 12.6%; in assay [11], 23%; in [12] it was 45%; in assay [13], 65.8%. In addition, the growth in [14] is 0.359% (active); in assay [16] it was 24.3%; in assay [20], 31.8%; in assay [17], 53.4%; in assay [18] it was 44.9%.
`CCN(CC)CCOc1ccc(C2=C(c3ccccc3)CCc3cc(OC)ccc32)cc1`: the growth in assay [1] was -31% (active); in [19], -91.4% (active); in assay [2], -2.94% (active); in [4], 33.1%; in assay [5] it was -72.7% (active); in assay [6], -17.4% (active). For the same compound, the growth in assay [8] is -63.6% (active); in [9], 6.79% (active); in assay [10] it was -50% (active); in [11], 44.2%; in assay [12] it was 53.8%; in [13], 22.2%. The growth is 7.49% (active) in assay [14]; -68% (active) in assay [15]; -60.2% (active) in assay [16]; -59.6% (active) in assay [20]; -96.2% (active) in assay [17]; -83.1% (active) in [18].
Regarding `Nc1cc(Cl)c(S(N)(=O)=O)cc1S(N)(=O)=O`, the growth in assay [1] is 104%; in [19] it was 84.5%; in [2] it was 113%; in assay [4] it was 113%; in assay [5], 111%; in [6], 88.1%. The growth in assay [8] is 108%; in [9], 97.9%; in assay [10], 122%; in assay [11], 86.7%; in [12] it was 113%; in assay [13], 100%. The growth in assay [14] is 106%; in [15] it was 102%; in assay [16] it was 101%; in assay [20], 101%; in assay [17], 121%; in assay [18], -16.2% (active).
